Compound activity from PubChem.
FLuc modulator: counter-screen for miR-21 project: firefly luciferase inhibitors or activators; purified FLuc, Km substrates, luminescence inhibition; Potency, µM (top dose mostly 57.5 µM), actives largely listed as inhibitors; actives 6.9% (n = 360,000); further: nearly all actives have a fitted effect of over 55% in size
Target sequence (P08659 whole entry, looked up): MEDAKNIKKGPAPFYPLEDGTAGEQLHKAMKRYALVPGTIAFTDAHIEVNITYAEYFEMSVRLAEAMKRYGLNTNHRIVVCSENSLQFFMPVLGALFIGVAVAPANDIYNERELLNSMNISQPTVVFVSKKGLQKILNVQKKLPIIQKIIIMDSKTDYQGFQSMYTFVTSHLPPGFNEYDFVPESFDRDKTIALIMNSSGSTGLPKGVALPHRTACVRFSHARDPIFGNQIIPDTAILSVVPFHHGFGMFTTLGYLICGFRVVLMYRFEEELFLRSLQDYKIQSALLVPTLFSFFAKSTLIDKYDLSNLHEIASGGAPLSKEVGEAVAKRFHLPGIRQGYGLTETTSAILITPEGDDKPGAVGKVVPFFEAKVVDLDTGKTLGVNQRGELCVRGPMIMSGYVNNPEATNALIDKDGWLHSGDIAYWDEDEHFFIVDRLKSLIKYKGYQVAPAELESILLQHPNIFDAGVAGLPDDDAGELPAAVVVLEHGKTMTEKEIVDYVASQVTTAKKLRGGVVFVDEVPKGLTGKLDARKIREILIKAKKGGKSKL
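Purified P. pyralis luciferase, 10 nM final, with Km-level 10 uM D-luciferin and 10 uM ATP in 50 mM Tris acetate pH 7.5, 10 mM Mg acetate, 0.01% Tween-20, 0.05% BSA; 6-point qHTS titration about 60 µM downward; luminescence read.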
Luc counter: counter-screen: inhibitors of Kinase-Glo firefly luciferase; Q27757; Kinase-Glo luciferase, ATP luminescence, 8 min; Potency, µM (highest dose often 38.3 µM), actives largely listed as inhibitors; actives 0.28% (n = 200,000); AID 1379; further: nearly all actives have a fitted effect of over 60% in size
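Luminescence was the read-out, taken after 8-minute incubation at ambient temperature. Luciferase turned over luciferin with 10 uM ATP in imidazole pH 7.2 buffer containing KCl, MgCl2, Tween 20 and BSA.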
ELG1 genotox: genotoxicity induction in ELG1-luciferase HEK293T cells. HEK293T ELG1-luciferase reporter, luminescence, 16 h. Potency, µM (highest dose often 46 µM), usual class: activators. actives 1.3% (n = 330,000); further: nearly all actives have a fitted effect of over 60% in size
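After overnight (16 hr) compound treatment at 37 °C, ELG1-luciferase HEK293T cells were lysed with ONE-Glo; luminescence quantified 30 min later at room temperature.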
Rab9 prom act: activates the Rab9 promoter | actives 2.8% (n = 320,000) | Potency, µM (doses to about 9.22 µM), usual class: activators | Huh7 Rab9 promoter-luciferase reporter, luminescence, 24 h; further: nearly all actives have a fitted effect of over 60% in size
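Rab9 promoter-driven luciferase in stably transfected Huh7 cells; 1500 cells/well rested 2 h, exposed to compound in DMSO for 24 h at 37 °C, 5% CO2. Luminescence read 10 min after adding luciferase reagent at ambient temperature.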
NPC1 prom act: activates the NPC1 promoter; AID 485313; Potency, µM (top dose mostly 9.22 µM), actives largely listed as activators; Huh7 NPC1 promoter luciferase reporter, 24 h; actives 2.4% (n = 320,000); further: nearly all actives have a fitted effect of over 60% in size
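Luciferase expression driven by the NPC1 promoter was measured in stably transfected Huh7 cells after a 24 h compound incubation, using a luciferase reagent and a luminescence read.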
SMN2 splice up: enhancers of SMN2 splice variant expression. HEK293 SMN2-luciferase splicing reporter, luminescence, 30-36 h. Potency, µM (doses to about 46.1 µM), usual class: activators. actives 2.8% (n = 210,000). AID 1458; further: nearly all actives have a fitted effect of over 55% in size
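HEK293 cells carry an SMN2 minigene-luciferase reporter in which exon 7 inclusion puts luciferase in frame. Cells were seeded at 2000 cells/well, attached for 10-12 hours, then exposed to compounds for 30-36 hours at 37C before ONE-Glo luminescence.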
Numbers stand for hits; - = inactive; ? = inconclusive; . = no result shown; [ ] = dose if it differs, or a comment. An excerpt weighted towards active compounds, which were near 7.3% of everything screened. The call rests on the fitted dose curve; in most records, active means well fitted curve in the direction sought with a large enough effect; inconclusive means small, poorly fitted or top-dose-only effect, or another doubt; inactive means no such curve, though single readings can be large; an effect the other way counts as inactive or inconclusive.

SMILES | FLuc modulator | Luc counter | ELG1 genotox | Rab9 prom act | NPC1 prom act | SMN2 splice up
O=C(NCC1CCCO1)c1ccc(F)c2ccccc12 (stereo not given) | - | . | - | - | - | .
Cc1cccc(/C(N)=N/OC(=O)CCC2CCCCC2)c1 | 6µM | - | ? | - | - | -
O=C1C2C3C=CC(CNS(=O)(=O)c4ccccc4[N+](=O)[O-])(O3)C2C(=O)N1c1ccccc1 (stereo not given) | - | - | - | - | - | -
CC(=O)c1cccc(NC(=O)N2CCCc3ccccc32)c1 | ? | - | - | - | - | -
N#Cc1c(-c2ccc(F)cc2)nc2n(c1=O)CCS2 | - | - | - | - | - | -
CC1(c2ccccc2)NC(=O)N(CC(=O)NNC(=O)c2ccccc2)C1=O (stereo not given) | - | . | - | - | - | .
CC(C)c1ccc(NC(=O)C2CCN(c3ncnc4c3nc3n4CCCCC3)CC2)cc1 | - | . | - | - | - | .
O=C(COc1ccc(Br)cc1Br)NC(=S)Nc1cccc(CO)c1 | 3.8µM | - | 7.3µM | 0.45µM | 0.35µM | 18µM
CCCc1ccc2oc(C(=O)N3CCC(N4CCCC(O)C4)CC3)c(C)c2c1 (stereo not given) | - | . | - | - | - | .
Cc1cc(C(=O)CSc2nc3ccccc3o2)c(C)n1CC1CCCO1 (stereo not given) | 1.3µM | - | - | 0.79µM | 0.71µM | -
Nc1nc2n[nH]nc2c(=O)[nH]1 | . | - | . | . | . | -
Cc1cc[n+]2cc(-c3cccc([N+](=O)[O-])c3)c(-c3cccc([N+](=O)[O-])c3)cc2c1 | - | - | - | - | - | -
COc1ccccc1CNc1ncnc2c1cnn2-c1ccc(C)cc1 | 16.9µM | . | . | . | . | .
Cc1ccc(S(=O)(=O)Cn2nnnc2C(c2ccccc2)N2CCN(c3ncccn3)CC2)cc1 (stereo not given) | - | - | - | - | - | -
CN(C)CCCOc1cccc(Cl)c1 | - | - | - | - | - | -
Cc1ccc(C)c(CN2CCC(CNC(=O)Nc3cccc(Cl)c3C)CC2)c1 | - | . | - | - | - | .
NNc1nc2cc3c(cc2s1)OCCO3 | 6.7µM | . | ? | 1.6µM | 1.6µM | .
Cc1ccc(N(C(=O)c2csnn2)C(C(=O)NC2CCCCC2)c2ccccn2)cc1C (stereo not given) | - | . | - | - | - | .
COc1cc(C(=O)NC2CCCCC2)ccc1OCc1ccc(Cl)cc1Cl | - | - | - | - | - | -
COc1ccc(-c2cccc(NC(=O)COc3ccc(Cl)cc3)c2)nn1 | 21.3µM | . | - | - | - | .
CNc1ccc(Br)cc(C(=O)/C=C/c2ccc(OC)cc2OC)c1=O | 12µM | - | - | - | - | -
CC1=C(C(=O)OCC2CCCCC2)C(c2cccc(Cl)c2Cl)CC(=O)N1 (stereo not given) | - | . | . | . | . | -
Nc1n[nH]c(=S)n1/N=C1/C(=O)Nc2ccccc21 | 15µM | - | - | - | - | -
C=CCN(c1ccc(C(=O)NCCSc2ccccc2)cc1)S(C)(=O)=O | ? | . | - | - | - | .
COc1ccc(NC(=S)NC(=O)c2cc3ccccc3o2)c(OC)c1 | ? | . | ? | - | - | .
SMILES | FLuc modulator | Luc counter | ELG1 genotox | Rab9 prom act | NPC1 prom act | SMN2 splice up
CC(C)CN1C(=O)c2ccc(C(=O)Nc3ccccc3C(=O)O)cc2C1=O | 3.01µM | . | ? | 4.47µM | 2.51µM | .
CC(CCC(=O)O)C1CCC2C3CC[C@H]4CC(O)CC[C@@]4(C)C3CC[C@@]12C (stereo not given in full) | . | - | . | . | . | -
Nc1ncncc1-c1ccc(Cl)cc1 | - | . | - | - | - | .
COc1cc(OC)cc(C(=O)NNC(=O)c2ccccc2Br)c1 | - | - | - | - | - | -
Brc1cccc(-c2n[nH]c(-c3ccccc3)n2)c1 | 3µM | - | 2.3µM | 3.5µM | 6.3µM | 10µM
CCOC(=O)c1cnn2c(C)cc(-c3ccccc3)nc12 | 19µM | - | 9.2µM | 3.5µM | ? | 32µM
Cc1ccccc1NC(=O)CS(=O)(=O)c1cccc2nsnc12 | - | . | . | . | . | .
COc1ccc(CNc2cc(-c3ccc(OC)cc3)nc3nncn23)cc1 | - | . | . | . | . | -
N/C(=N\OC(=O)c1ccc(Br)cc1)c1cccc([N+](=O)[O-])c1 | 0.849µM | . | ? | - | ? | .
O=c1oc2ccccc2cc1-c1csc(NN=C2CCCC2)n1 | - | - | - | - | - | -[1.84 µM]
Cc1nn(CC2CCCCC2)c(N)c1-c1ccccc1 | 17µM | - | ? | ? | - | -
Cc1ccsc1/C=N\NC(=O)c1ccc2c(c1)OCO2 | 3.79µM | - | ? | 1.41µM | 1.41µM | ?
C(=N\N=C\c1ccccc1)/c1ccccc1 | 0.953µM | - | - | - | - | -
C/C(=C\c1ccccc1)C(=O)NCCc1ccccc1 | 3.4µM | - | 4.6µM | 0.71µM | 1.4µM | 11µM
COc1ccc(-c2nn(-c3ccccc3)cc2/C=N/Nc2ccc3ccccc3n2)cc1OC | 11µM | - | - | - | - | -
COc1cc(/C=N/NC(=O)c2ccc3nc[nH]c3c2)ccc1O | ? | . | - | - | - | .
COc1ccc(-c2ccc3ccccc3n2)cc1OC | 10.7µM | - | 4.11µM | 2µM | 2.24µM | 14.1µM
Cc1c(C(=O)N2CCCC(C(F)(F)F)C2)oc2ccccc12 (stereo not given) | ? | . | - | - | - | .
CC(=O)c1cccc(NC(=S)NC(=O)c2ccc(C)cc2Cl)c1 | 15µM | - | - | ? | - | ?
Cc1cn2nc(N)c3ccccc3c2n1 | - | - | - | - | - | -
COc1cccc([C@@H]2Oc3ccc(OC)cc3C(=O)[C@H]2OC(=O)NCCc2ccc(OC)c(OC)c2)c1 | . | - | . | . | . | 11µM
S=C(c1ccc(-c2ccc(Cl)c(Cl)c2)o1)N1CCOCC1 | 2.7µM | - | 6.5µM | 1.8µM | 2.2µM | 11µM
Oc1ccc(/C=N/N=C/c2ccc(O)c(O)c2)cc1O | 15.1µM | . | - | - | - | .
COc1ccc(-c2nc3ccccc3nc2-c2ccccc2)cc1 | - | - | - | - | - | .
CCOC(=O)c1ccc(N=C2NC(=O)CS2)cc1 | - | - | - | - | - | ?
SMILES | FLuc modulator | Luc counter | ELG1 genotox | Rab9 prom act | NPC1 prom act | SMN2 splice up
COc1ccc(-n2nc(C)cc2N)cc1 | - | - | - | - | - | .
O=S(=O)(O)c1cccc(N=Nc2c(O)ccc3ccccc23)c1 | 24µM | . | - | - | - | .
O=C(NCCc1c[nH]c2ccccc12)c1ccc(Cl)cc1 | 10.7µM | . | ? | 2.82µM | 1.78µM | .
CC(C)c1ccc2oc(-c3ccc(Cl)c(NC(=O)Cc4ccccc4)c3)nc2c1 | 4.3µM | . | . | . | . | -
COc1ccc(NS(=O)(=O)c2ccc(OC)c(N(C)S(=O)(=O)c3ccc(Cl)cc3)c2)cc1 | - | - | - | - | - | -
Cc1ccc(-c2cc(C(=O)N3CCN(c4ccc(F)cc4)CC3)c3ccccc3n2)o1 | 3.4µM | - | - | - | - | -
